# The list is not random: actives were taken first. Their share in the collection is about 0.69%.
# PERK inhibitor = blocks human PERK kinase | Q9NZJ5 | CHO PERK-DD fusion, SEAP luminescence translation reporter | inhibition, % at 5.6 µM | actives 0.17% (n = 220,000);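 active = inhibition above the mean inhibition of all tested compounds plus 3 SD, set separately per screening campaign, cut at about 2.9% in these data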;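 note: PERK kinase domain activated by AP20187 dimerizer at 100 nM; 0% = DMSO with dimerizer and 100% = rapamycin at 8.4 µM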
# p97 inhibitor = inhibitors of human p97 ATPase; AID 1481; P55072; inhibition, % at 8 µM; recombinant p97 ATPase, Kinase-Glo ATP luminescence, 3 h; actives 0.42% (n = 220,000); in the data active = inhibition above about 15%;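 note: 0% = DMSO vehicle and 100% = wells lacking enzyme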
# Redox H2O2 prof = compounds producing H2O2 with reducing agent – biochemical, NIH compound library profiling, artefact control for MLSCN library redox annotation, primary screen; DTT-dependent redox cycling H2O2, phenol red/HRP absorbance; 100% = 100 µM peroxide control, 0% = buffer; activation, % at 10 µM; actives 0.03% (n = 200,000);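 active = activation of at least 50% relative to the plate's high and low controls in the primary single-dose screen; inactive = activation below 50%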;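 note: compound incubated with DTT at 0.8 mM final as the reducing agent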
# SUMO HTRF inh = SUMOylation inhibition; actives 0.36% (n = 290,000); HTRF SUMOylation assay, SAE1/SAE2 + UBC9, in vitro; AID 2006; inhibition, % at 35 µM; P63279; in the data active = inhibition above about 50%, passing the limit was not always enough; inconclusive = no clear call, values can overlap the other calls
# Target sequence (P63279 whole entry, looked up): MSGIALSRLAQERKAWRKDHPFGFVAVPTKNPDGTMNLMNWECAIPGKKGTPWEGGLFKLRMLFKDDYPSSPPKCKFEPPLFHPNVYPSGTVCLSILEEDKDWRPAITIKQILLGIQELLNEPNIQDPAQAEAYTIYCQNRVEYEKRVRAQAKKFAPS
# p97 confirm = confirmation of human p97 ATPase inhibitors | shares compounds with p97 inhibitor | recombinant p97 ATPase, Kinase-Glo ATP luminescence | inhibition, % at 8 µM | actives 44% (n = 760);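 active = percent inhibition of p97 ATPase above a set limit, the primary screen's mean plus 3 SD, cut at about 15% in these data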;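 note: 0% = DMSO wells and 100% = wells lacking p97 protein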
# * = called active by the depositor; ? = inconclusive; nt = no result shown.
SMILES,PERK inhibitor,p97 inhibitor,Redox H2O2 prof,SUMO HTRF inh,p97 confirm
O=C(COC(=O)c1ccc2c(c1Cl)C(=O)c1ccccc1C2=O)NC1CC1,-1,25*,0,15,22*
COc1cc2cccc(OC)c(=O)c2c(O)c1OC,0,9,0,8,nt
Cc1cccc(NC(=O)C2C(c3ccccc3)C2(Cl)Cl)c1 (stereo not given),0,19*,0,-4,37*
Cn1cccc1/C=C1\SC(=Nc2ccccc2)NC1=O,1,6,nt,13,nt
O=C(NCCN1CCN(c2ccccc2)CC1)c1ccc2c(c1)[nH]c(=S)n1c3ccccc3nc21,0,3,0,29,nt
COC(=O)CCCCC1SCC(NC(=O)c2ccccc2)C1=O (stereo not given),1,17*,-1,-5,4
Cc1[nH]c2ccccc2c1/C=N/NC(=O)c1cc(C(C)C)[nH]n1,1,17*,nt,6,17*
CC1CCN(C(=O)COc2ccc3ccccc3c2Br)CC1,nt,nt,nt,8,nt
Cn1cccc1CC(=O)N/N=C/c1ccco1,1,17*,nt,16,12
COc1cc(/C=C/c2ccc3c(Br)cc(Br)c(O)c3n2)ccc1O,-2,18*,nt,-34,15*
C#CCOCCOCCOCCNc1nc(N2CCN(C(=O)[C@H](CCCCN)n3cc([C@@H](N)CO)nn3)CC2)nc(N2CCN(C(=O)[C@H](Cc3cc4ccccc4[nH]3)n3cc([C@@H](N)Cc4ccc(O)cc4)nn3)CC2)n1,1,7,-2,-1,nt
N/C(=N\NC(=O)c1cccc(F)c1)c1cc2ccccc2oc1=O,1,16*,nt,6,8
Nc1nc(COc2ccc(F)cc2)nc(N2CCCCC2)n1,0,1,-2,-2,nt
COc1ccc(CCNC(=O)Cn2cccc2C(=O)c2ccccc2C)cc1OC,-1,-3,0,4,nt
NS(=O)(=O)c1ccc(CCNc2ncnc3c2c(-c2ccccc2)cn3-c2ccc(F)cc2)cc1,0,30*,3,-17,24*
Cc1ccc2[nH]c(=O)c(CN(CCCN(C)C)C(=O)Nc3ccc(F)cc3)cc2c1,0,16*,-1,-9,4
COc1cc(OC)cc(C2=NC3(CCC(C)CC3)NC2=S)c1 (stereo not given),0,-1,0,-26,nt
COc1ccc(C)cc1C(=O)CCC(=O)NCCc1ccc(S(N)(=O)=O)cc1,nt,nt,nt,-2,nt
Cc1cccc(C)c1NC(=S)N/N=C/c1ccc(OCCC(C)C)cc1,0,-2,1,3,nt
O=C(NNc1nc(-c2ccc(Br)cc2)cs1)c1ccco1,1,5,-1,-4,nt
NNC(=O)c1nc(Cl)c(Cl)c(N)c1Cl,1,2,nt,15,nt
O=C(CNS(=O)(=O)c1ccccc1)Nc1cccc([N+](=O)[O-])c1,1,4,-1,-1,nt
Cn1cccc1/C=C1\SC(=Nc2cccc(O)c2)NC1=O,1,16*,nt,10,13
COc1ccc(Nc2nc3ccccc3nc2NS(=O)(=O)c2cccs2)c(OC)c1,2,24*,nt,28,29*
Cc1[nH]n(-c2ccccc2)c(=O)c1C(c1cccc([N+](=O)[O-])c1O)c1c(C)[nH]n(-c2ccccc2)c1=O,0,24*,0,62*,6
SMILES,PERK inhibitor,p97 inhibitor,Redox H2O2 prof,SUMO HTRF inh,p97 confirm
O=c1c(-c2ccc(Cl)cc2)coc2c(CN3CCOCC3)c(O)ccc12,2,8,2,38,nt
CC(C(=O)c1ccc(-c2ccccc2)cc1)[n+]1cccc(NC(=O)c2ccccc2)c1 (stereo not given),0,20*,nt,3,18*
Oc1ccc(/C=N/NC(=S)Nc2cccnc2)c(O)c1,0,19*,0,-33,26*
CC(C)(C)N1C(=O)Cc2c1nc(N)c1c(N)nc(N3CCCCC3CO)c(C#N)c21 (stereo not given),0,28*,2,100*,36*
Cc1ccc(NC(=O)COC(=O)CCc2nc3ccccc3c(=O)[nH]2)cc1Cl,1,16*,0,4,1
O=C(NNc1cc(N2CCOCC2)nc(N2CCOCC2)n1)c1ccc([N+](=O)[O-])cc1,-1,22*,-1,nt,7
COc1cc2c(C#N)c(N3CCCC3)nc(N)c2c(N)n1,1,26*,nt,nt,4
CCOC(=O)c1c(NC(N)=O)sc(C)c1C,1,0,3,-17,nt
O=C1CSC(=S)N1c1ccc(F)c(Cl)c1,nt,nt,nt,15,nt
CCOC(=O)[C@H]1[C@H]2COc3cc(OC)ccc3[C@@H]2N2C(=O)N(c3cccc(Cl)c3)C(=O)[C@@]12C,nt,nt,nt,-13,nt
COc1ccccc1CNC(=O)[C@H](C)NC(=O)C1CCN(C(=O)[C@H](CCSC)NC(=O)OC(C)(C)C)CC1,nt,nt,nt,2,nt
O=C1NN(c2ccc(F)c(Cl)c2)C(=O)/C1=C\c1cccc(OC(=O)c2cccs2)c1,1,16*,1,6,15
O=C(CNC(=O)c1ccc(F)cc1)N/N=C/c1ccc(O)c([N+](=O)[O-])c1,1,22*,0,15,5
O=S(=O)(c1ccc(OC(F)(F)F)cc1)N1CCCC(c2ccccc2)C1 (stereo not given),nt,nt,nt,10,nt
Cn1c(SCC(=O)N2CCCc3ccccc32)nnc1-c1c[nH]c2ccccc12,-1,16*,3,8,6
Cc1[nH][nH]c(=O)c1C(c1ccc(-c2ccccc2C(=O)O)o1)c1c(C)[nH][nH]c1=O,0,22*,0,97,24*
Cc1sc2ncnc(NCCCN3CCCC3=O)c2c1C,0,2,-1,-8,nt
COc1cc(/C(C)=C/c2ccccc2)c2c(c1)oc1ccccc12,nt,nt,nt,-16,nt
O=S(=O)(/C=C/c1ccccc1)N1CCOCC1,nt,nt,nt,2,nt
N#CC1=C(N)NC(=S)C(C(N)=O)C1c1ccc(Cl)cc1Cl (stereo not given),0,3,0,-1,nt
Cc1cc(C)c2nc(NC(=O)c3cc(C)on3)sc2c1,0,-6,0,0,nt
CN(C)S(=O)(=O)c1cccc(NC(=O)c2cc(-c3cccs3)nn2-c2ccccc2)c1,-1,26*,0,-20,5
Cc1ccc(-c2cn(-c3ccccc3)c(SCC(=O)NC3CCS(=O)(=O)C3)n2)cc1C (stereo not given),-1,-1,nt,10,nt
CC1CCCCC1NC(=O)CSc1nnc(CC(=O)Nc2ccccc2F)n1C (stereo not given),nt,nt,nt,-3,nt
O=C(CC(=O)N/N=C\c1ccc([N+](=O)[O-])cc1)NCCc1ccccc1,1,4,0,6,nt
Nc1c(C(=O)N/N=C/c2cccnc2)oc2nc(-c3ccco3)cc(-c3ccco3)c12,1,17*,nt,95*,4

# High-throughput results from PubChem BioAssay.
